# Measured values taken from the supplement of paper PMC6607015.
# Counter-ions that a name gives are not always drawn.
# Experiments:
# Conditions in all cases: compound concentration in added solution (µM; 5 µl added to 20 µl cells): 10; 18 h
# [1] = tested on: A431; assay: LBPA endosome anti-LBPA integrated intensity (sum per cell), Z-score; higher = more LBPA staining
# Summary of the method: (§1)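 Duplicate 384-well imaging plates were prepared with 5 µl of 10 µM compound solution per well, and 3,500 HeLa MZ or A431 cells in 20 µl were added on top. Following 18 h of incubation and fixation in 4% PFA, cells received 6C4 anti-LBPA antibody, filipin, propidium iodide and CellTracker green. Four images per well at 20× were segmented in MetaXpress to yield per-cell integrated LBPA or filipin intensity, whole-cell or within LBPA endosomes. These intensities are reported as Z-scores normalised in AcuityXpress.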
# [2] = tested on: HeLa MZ; assay: as above
# Summary of the method: as §1
# [3] = tested on: A431; assay: whole-cell filipin (free cholesterol) integrated intensity, Z-score; higher = more cholesterol staining
# Summary of the method: as §1
# [4] = tested on: HeLa MZ; assay: as above
# Summary of the method: as §1
# [5] = tested on: A431; assay: filipin (cholesterol) integrated intensity within LBPA endosomes, Z-score; higher = more cholesterol in LBPA endosomes
# Summary of the method: as §1
# [6] = tested on: HeLa MZ; assay: as above
# Summary of the method: as §1
SMILES,LBPA endosome anti-LBPA integrated intensity (z-score) [1],LBPA endosome anti-LBPA integrated intensity (z-score) [2],whole-cell filipin (z-score) [3],whole-cell filipin (z-score) [4],filipin (z-score) [5],filipin (z-score) [6]
CCCc1nn(C)c2c(=O)[nH]c(-c3cc(S(=O)(=O)N4CCN(C)CC4)ccc3OCC)nc12 [Sildenafil],-0.41,-0.61,-0.134,-0.0955,-0.415,-0.257
CN(c1nccc(=O)[nH]1)C1CCN(c2nc3ccccc3n2Cc2ccc(F)cc2)CC1 [Mizolastine],-0.6,0.425,-0.708,0.222,-0.551,0.0832
CCS(=O)(=O)CCn1c([N+](=O)[O-])cnc1C [Tinidazole],-0.319,-0.148,-0.195,-0.143,-0.394,-0.524
C#C[C@]1(O)CC[C@H]2[C@@H]3CCc4cc(OC)ccc4[C@H]3CC[C@@]21C [Ethynylestradiol 3-methyl ether],-0.376,0.717,-0.391,0.0701,-0.42,-0.16
COc1ccccc1O [Guaiacol],-0.278,0.0632,0.299,-0.2,-0.335,-0.255
CC[C@@H]1C(=O)OC[C@@H]1Cc1cncn1C [Pilocarpine nitrate],-0.402,-0.0375,-0.715,-0.63,-0.502,-0.573
NC[C@@H]1O[C@@H](O[C@H]2[C@H](O)[C@@H](O[C@H]3O[C@H](CO)[C@@H](O)[C@H](N)[C@H]3O)[C@H](N)C[C@@H]2N)[C@@H](O)[C@H](O)[C@H]1O [Kanamycin A sulfate],-0.635,-0.981,-0.97,-0.361,-0.515,-0.597
CN1C(=O)CC(c2ccccc2)C1=O (stereo not given) [Phensuximide],-0.488,-0.914,-0.489,-0.774,-0.376,-0.653
CC[N+](C)(C)Cc1ccccc1Br [Bretylium tosylate],-0.568,-0.254,-0.37,-0.522,-0.5,-0.561
CCC(Cc1c(I)cc(I)c(N)c1I)C(=O)O (stereo not given) [Iopanoic acid],-0.521,-0.571,-0.348,-0.587,-0.484,-0.466
COC1=CC(=O)C[C@@H](C)[C@]12Oc1c(Cl)c(OC)cc(OC)c1C2=O [Griseofulvin],-0.41,-0.867,-0.73,-1.73,-0.468,-0.516
N=C(N)NCCN1CCCCCCC1 [Guanethidine sulfate],-0.647,-1.05,-0.871,-0.0594,-0.596,-0.454
CC1(C)[C@H](C(=O)O)N2C(=O)C[C@H]2S1(=O)=O [Sulbactam],-0.453,-1.27,-0.128,-0.121,-0.375,-0.509
CCCCOc1ccc(C(=O)CCN2CCCCC2)cc1 [Dyclonine hydrochloride],0.717,0.215,0.502,-0.794,0.482,-0.156
CS(=O)(=O)c1ccc(C2=C(c3ccccc3)C(=O)OC2)cc1 [Rofecoxib],-0.672,-1.7,-1.07,-0.451,-0.59,-0.599
Cc1ccccc1N1C(=O)c2cc(S(N)(=O)=O)c(Cl)cc2NC1C (stereo not given) [Metolazone],-0.495,-0.0744,-0.881,0.441,-0.436,-0.348
CC[N+](C)(C)c1cccc(O)c1 [Edrophonium chloride],-0.613,-1.29,-0.969,-0.842,-0.456,-0.596
COc1cc(-c2ccc(=O)[nH]n2)ccc1OC(F)F [Zardaverine],-0.319,0.0365,0.286,0.356,-0.298,-0.332
COc1ccc(C(Cl)=C(c2ccc(OC)cc2)c2ccc(OC)cc2)cc1 [Chlorotrianisene],-0.163,-0.13,0.392,-0.127,-0.183,-0.174
CC(=O)Oc1cc(C(C)C)c(OCCN(C)C)cc1C [Moxisylyte hydrochoride],-0.364,-0.0871,-0.91,-1.03,-0.482,-0.452
CC1(C)S[C@@H]2[C@H](NC(=O)[C@H](N)c3ccccc3)C(=O)N2[C@H]1C(=O)O [Ampicillin trihydrate],-0.606,-0.403,-0.896,-0.707,-0.569,-0.702
CO[C@H]1/C=C/O[C@@]2(C)Oc3c(C)c(O)c4c(O)c(c(/C=N/N5CCN(C)CC5)c(O)c4c3C2=O)NC(=O)/C(C)=C\C=C\[C@H](C)[C@H](O)[C@@H](C)[C@@H](O)[C@@H](C)[C@H](OC(C)=O)[C@@H]1C [Rifampicin],-0.422,-0.231,-0.651,-0.372,-0.402,-0.338
Clc1ccc(C(Cn2ccnc2)OCc2c(Cl)cccc2Cl)c(Cl)c1 (stereo not given) [Isoconazole],-0.0559,1.26,-0.00171,-0.264,0.0343,0.0567
CN/C(=N\CCSCc1nc[nH]c1C)NC#N [Cimetidine],-0.436,-0.604,-0.5,-0.3,-0.458,-0.409
Cc1cccc(C)c1OCC(C)N (stereo not given) [Mexiletine hydrochloride],-0.572,-0.935,-0.883,-0.901,-0.495,-0.576

SMILES,LBPA endosome anti-LBPA integrated intensity (z-score) [1],LBPA endosome anti-LBPA integrated intensity (z-score) [2],whole-cell filipin (z-score) [3],whole-cell filipin (z-score) [4],filipin (z-score) [5],filipin (z-score) [6]
CC(C)(Sc1cc(C(C)(C)C)c(O)c(C(C)(C)C)c1)Sc1cc(C(C)(C)C)c(O)c(C(C)(C)C)c1 [Probucol],-0.46,-0.408,-0.766,-0.622,-0.482,-0.445
NC[C@H]1O[C@H](O[C@H]2[C@H](O)[C@@H](O[C@H]3O[C@H](CO)[C@@H](O)[C@H](N)[C@H]3O)[C@H](N)C[C@@H]2N)[C@H](N)C[C@@H]1O [Tobramycin],-0.535,-1.57,-0.669,-0.773,-0.528,-0.681
CN1CCC(=C2c3ccccc3C=Cc3ccccc32)CC1 [Cyproheptadine hydrochloride],2.41,0.629,1.01,-1.18,2.25,0.976
Cc1ccc2c(c1)c1c3n2CCNC3CCC1 (stereo not given) [Pirlindole mesylate],0.0753,0.024,0.654,0.474,0.437,0.263
CC1Cc2ccccc2N1NC(=O)c1ccc(Cl)c(S(N)(=O)=O)c1 (stereo not given) [Indapamide],-0.302,0.5,-0.729,-0.419,-0.453,-0.438
CC(=O)Oc1cccc2c1C(=O)c1c(OC(C)=O)cc(C(=O)O)cc1C2=O [Diacerein],-0.503,-0.299,-0.484,0.525,-0.459,-0.327
COc1ccc(C2CNC(=O)C2)cc1OC1CCCC1 (stereo not given) [Rolipram],-0.493,-0.432,-0.586,-0.445,-0.453,-0.525
Nc1ccc(S(=O)(=O)Nc2nccs2)cc1 [Sulfathiazole],-0.403,-0.679,-0.453,0.103,-0.36,-0.308
C[C@]12C[C@H](O)[C@H]3[C@@H](CCC4=CC(=O)CC[C@@]43C)[C@@H]1CC[C@@H]2C(=O)CO [Corticosterone],-0.334,0.522,-0.492,-0.633,-0.326,-0.407
"CN1[C@@H]2CC[C@H]1C[C@@H](OC(=O)C(O)c1ccccc1)C2 (mixture of isomers) [Homatropine hydrobromide (R,S)]",-0.625,-0.216,-0.825,-0.838,-0.591,-0.57
CC(=O)O[C@H]1C[C@@]2(C)[C@@H](C[C@@H](O)[C@H]3[C@@]4(C)CC[C@@H](O)[C@@H](C)[C@@H]4CC[C@@]32C)/C1=C(\CCC=C(C)C)C(=O)O [Fusidic acid sodium salt],-0.322,0.503,-0.581,0.0569,-0.49,-0.416
COc1ccc2cc(CCC(C)=O)ccc2c1 [Nabumetone],-0.302,0.891,-0.304,0.488,-0.495,-0.175
CCOc1ccccc1OC(c1ccccc1)C1CNCCO1 (stereo not given) [Reboxetine mesylate],-0.315,0.133,-0.477,-0.595,-0.205,-0.384
CN[C@@H]1[C@H](O[C@H]2[C@H](O[C@H]3[C@H](O)[C@@H](O)[C@H](NC(=N)N)[C@@H](O)[C@@H]3NC(=N)N)O[C@@H](C)[C@]2(O)CO)O[C@@H](CO)[C@H](O)[C@H]1O [Dihydrostreptomycin sulfate],-0.602,-1.07,-1,-0.938,-0.56,-0.704
CCOc1ccccc1OCC1CNCCO1 (stereo not given) [Viloxazine hydrochloride],-0.217,0.639,-0.124,-0.0106,-0.346,-0.261
Cc1cc(C(C)(C)C)c(O)c(C)c1CC1=NCCN1 [Oxymetazoline hydrochloride],-0.605,0.256,-0.84,-0.57,-0.491,-0.228
O=S(=O)(O)c1cc(O)ccc1O [Ethamsylate],-0.297,0.237,0.0355,-0.226,-0.436,-0.57
COc1cc2nc(N(C)CCCNC(=O)C3CCCO3)nc(N)c2cc1OC (stereo not given) [Alfuzosin hydrochloride],1.37,1.11,-0.35,-0.351,0.00526,0.128
CCN1CCCC1CNC(=O)c1cc(S(N)(=O)=O)ccc1OC (stereo not given) [Sulpiride],-0.472,-0.315,-0.817,-0.434,-0.518,-0.501
CCN1CCCC(OC(=O)C(c2ccccc2)c2ccccc2)C1 (stereo not given) [Piperidolate hydrochloride],1.4,1.47,1.77,1.11,1.7,0.861
CCC(C)(C)C(=O)O[C@H]1C[C@@H](C)C=C2C=C[C@H](C)[C@H](CC[C@@H]3C[C@@H](O)CC(=O)O3)[C@H]21 [Simvastatin],-0.965,-1.54,-0.982,-0.319,-0.637,0.381
CC1=C(/C=C/C(C)=C/C=C/C(C)=C/C(=O)O)C(C)(C)CCC1 [Retinoic acid],-0.177,-0.508,-0.103,-0.698,-0.286,-0.43
O=C(CCCCC(=O)Nc1c(I)cc(I)c(C(=O)O)c1I)Nc1c(I)cc(I)c(C(=O)O)c1I [Iodipamide],-0.326,-0.366,-0.456,-0.377,-0.385,-0.472
CC12CC3CC(C)(C1)CC(N)(C3)C2 [Memantine Hydrochloride],-0.449,0.231,0.233,0.438,-0.349,-0.0275
Cn1nnc2c(C(N)=O)ncn2c1=O [Temozolomide],-0.384,0.224,-0.454,0.0676,-0.437,-0.627
